Source: PubChem BioAssay AID2778 (National Center for Advancing Translational Sciences (NCATS), 2010)
Results filed as inconclusive are left out. Unmarked numbers belong to inactive results. Activity calls are given as the source filed them. The call rests on the fitted dose curve; in most records, active means well fitted inhibition curve with a large enough effect; inconclusive means small, poorly fitted or top-dose-only effect, or effect the other way; inactive means flat fitted curve, though single readings scatter. Positions of bridges follow the written chain, without caps; N, C: chain ends. Non-standard residues stand in square brackets, D forms with d. Residues, ends and D or L forms follow the SMILES beside them. ξ: configuration not given here. *: point of attachment. Octanoyl(6-Me) = CCC(C)CCCCC(=O)*; ξThr(3R) = C[C@@H](O)C(N)C(=O)O; dDab = NCC[C@@H](N)C(=O)O; Dab = NCC[C@H](N)C(=O)O
On the % scale 0 is the no-effect control and ±100 the full control effect; potency means the concentration at half of the fitted maximal effect.

These compounds were tested against Menin (Homo sapiens) (UniProt O00255) (assay: Confirmation of Inhibitors Targeting the Menin-MLL Interaction in MLL Related Leukemias: Confirmation in an HTRF (commercial TR-FRET) Assay using His-tagged menin and biotin-labeled MLL peptide). Settings: His-menin / biotin-MLL peptide binding; series mostly up to 126 µM; activity change, negative = inhibition: at the top concentration.
Chain of Menin (Homo sapiens) (O00255 whole entry, looked up): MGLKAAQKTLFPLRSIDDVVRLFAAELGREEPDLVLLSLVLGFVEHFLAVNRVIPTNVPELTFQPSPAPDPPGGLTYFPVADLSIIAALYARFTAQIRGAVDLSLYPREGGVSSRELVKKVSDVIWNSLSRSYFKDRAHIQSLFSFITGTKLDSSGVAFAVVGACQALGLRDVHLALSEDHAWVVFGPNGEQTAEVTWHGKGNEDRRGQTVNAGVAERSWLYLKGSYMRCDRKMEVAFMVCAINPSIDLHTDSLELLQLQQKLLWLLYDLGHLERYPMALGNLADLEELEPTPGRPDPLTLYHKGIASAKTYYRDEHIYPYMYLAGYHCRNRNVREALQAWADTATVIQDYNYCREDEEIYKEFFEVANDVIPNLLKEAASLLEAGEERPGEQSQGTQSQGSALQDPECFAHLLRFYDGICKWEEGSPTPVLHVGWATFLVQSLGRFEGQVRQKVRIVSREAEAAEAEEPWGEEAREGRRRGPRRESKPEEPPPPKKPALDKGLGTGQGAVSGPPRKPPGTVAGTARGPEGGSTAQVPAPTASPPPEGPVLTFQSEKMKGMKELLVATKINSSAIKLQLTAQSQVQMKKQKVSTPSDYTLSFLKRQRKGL
Procedure, shortened: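 Compounds were incubated 1 hr at ambient with a preformed His6-menin (200 nM)/biotinylated MLL-w.t. peptide (80 nM) complex in Tris pH 7.5 buffer; anti-His Eu-cryptate (3.5 nM) and SA-XL665 (10 nM) added, TR-FRET read after 1h.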
For `C/C(=N\Nc1ccc(Cl)c(C(=O)O)c1)c1ccc[nH]1`, the “activity change, negative = inhibition” value was 6.1%. With `CCOC(=O)c1cnc2ccc(OC)cc2c1Nc1ccc(N2CCN(C)CC2)cc1` the “activity change, negative = inhibition” value was -21.7% [at 383 µM]. In the case of `COc1ccc(C2=C(CN(C)C)C(c3ccccc3)c3ccccc3O2)cc1` (stereo unspecified), the “activity change, negative = inhibition” value was 1.78%. For `COc1ccc(/C=C(\C#N)C(=O)NCc2ccccc2)cc1`, the “activity change, negative = inhibition” value was -1.59%. For `Cc1ccc(Nc2nc(N)[nH]c(=O)c2N=O)cc1`, the “activity change, negative = inhibition” value was 17.5%. In the case of `O=C(CC(=O)c1ccccc1)Nc1cc(C(F)(F)F)ccc1Cl`, the “activity change, negative = inhibition” value was -2.84%. With `Cn1c(=O)[nH]c(=O)c2c1nc(Br)n2CCSc1nc2ccccc2o1` the “activity change, negative = inhibition” value was -2.42% [at 383 µM]. For `Cc1cnc(CNc2ccnc(-c3ccoc3)n2)cn1`, the “activity change, negative = inhibition” value was -2.59% [at 383 µM]. In the case of `CC(c1cc2ccccc2s1)N(O)C(N)=O` (stereo unspecified), the “activity change, negative = inhibition” value was 2.69% [at 383 µM]. In the case of `CCN1C(=O)[C@@H]2C(C(=O)c3cnccn3)=NN[C@@H]2C1=O`, the “activity change, negative = inhibition” value was 6.13%. In the case of `O=C1Cc2ccccc2Sc2c(OCCN3CCCCC3)cccc21`, the “activity change, negative = inhibition” value was -10.9%. For `CN(C)/C=C(/C(=O)c1ccc(Cl)cc1)S(=O)(=O)c1ccc(Cl)cc1`, the “activity change, negative = inhibition” value was 1.54% [at 383 µM]. `CCC(C)CCCCC(=O)N[C@@H](CCN)C(=O)N[C@H](C(=O)N[C@@H](CCN)C(=O)N[C@H]1CCNC(=O)C([C@@H](C)O)NC(=O)[C@@H](CCN)NC(=O)[C@H](CCN)NC(=O)[C@H](CC(C)C)NC(=O)[C@@H](CC(C)C)NC(=O)[C@H](CCN)NC1=O)[C@@H](C)O` (stereo partly drawn) ({Octanoyl(6-Me)}-[Dab]T[Dab][Dab][Dab][dL]L[Dab][dDab][ξThr(3R)]; lactam 4-C) was tested, and the “activity change, negative = inhibition” value was -4.21% [at 62.9 µM]. In the case of `O=S(=O)(c1ccc(-c2csc(Nc3ccc(Br)cc3)n2)cc1)N1CCCC1`, the “activity change, negative = inhibition” value was -9% [at 383 µM]. `CCc1cc2c(N3CCN(C(=O)c4ccco4)CC3)ncnc2s1` was tested, and the Potency was 100 µM (active). For `O=C(O)c1cc(S(=O)(=O)O)cc(Nc2c3ccccc3nc3ccccc23)c1O`, the “activity change, negative = inhibition” value was 3.8% [at 383 µM]. With `COc1ccc(CN2CCN(C(C)C(=O)N(C)Cc3cccc(F)c3)CC2)cc1OC` (stereo unspecified) the “activity change, negative = inhibition” value was -4.13%. For `COc1ccc(NC(=O)N2CC[C@@]3(CCCN(C(=O)c4csnn4)C3)C2)cc1`, the “activity change, negative = inhibition” value was -2.47%. `COc1ccccc1N(CC1CO1)S(=O)(=O)c1ccccc1` (stereo unspecified) was tested, and the “activity change, negative = inhibition” value was 2.5%. For `CCCOc1ccc(C(=O)NNC(=S)NC(=O)c2cc(-c3ccc(Cl)cc3)nc3ccccc23)cc1`, the “activity change, negative = inhibition” value was -18% [at 383 µM]. With `Cc1ccc(C2=NN(C(=O)c3ccccc3F)C(c3ccccc3F)C2)cc1` (stereo unspecified) the “activity change, negative = inhibition” value was -10.9% [at 383 µM]. In the case of `O=c1cc(O)c2ccccc2n1Cc1ccccc1F`, the “activity change, negative = inhibition” value was 0.617%. For `CCCN1CCN(CC(O)COC(c2ccc(OC)cc2)c2ccc(OC)cc2)CC1` (stereo unspecified), the “activity change, negative = inhibition” value was -2.05%. In the case of `CCN(CC)c1nc(-c2ccc(C(=O)NN)cc2)nc(-c2ccc(C(=O)NN)cc2)n1`, the “activity change, negative = inhibition” value was -7.98% [at 383 µM]. With `CCOc1ccc(C2Nc3ccc4ccccc4c3-c3c2c(=O)oc2ccccc32)cc1` (stereo unspecified) the “activity change, negative = inhibition” value was -28.1%. `O=C(Nc1cccn(Cc2c(Cl)cccc2Cl)c1=O)c1c(Cl)cccc1Cl` was tested, and the “activity change, negative = inhibition” value was -10.9% [at 383 µM]. `O=C(CC(Sc1ccc(Br)cc1)C(=O)O)c1ccc(F)cc1` (stereo unspecified) was tested, and the “activity change, negative = inhibition” value was 3.77% [at 383 µM]. For `CCCN(CCC)CCCNC(=S)Nc1ccc2nc(N3CCCC3)cc(C)c2c1`, the “activity change, negative = inhibition” value was 13.3%. With `O=C(O)CSc1cc(NS(=O)(=O)c2ccc(Br)cc2)c2ccccc2c1O` the Potency was 89.1 µM (active). With `N=c1oc2ccccc2cc1-c1nc(-c2ccc(Cl)cc2)cs1` the “activity change, negative = inhibition” value was -5.52%. In the case of `O=C1NC(=S)N/C1=C/c1ccc2ccccc2c1`, the “activity change, negative = inhibition” value was -20.1%. With `Cc1ccc(F)c(C2C3C=CCC(C)C3C(=O)N2Cc2ccccc2)c1` (stereo unspecified) the “activity change, negative = inhibition” value was -0.648%. For `CN1CCS/C1=C/C=C1/SC(=S)N(Cc2ccccc2)C1=O`, the “activity change, negative = inhibition” value was -22.5%. `CC(C)Cc1cc(C(=O)NCCCN2CCOCC2)no1` was tested, and the “activity change, negative = inhibition” value was 1.92%. In the case of `CCOc1ccc(-c2nn(-c3ccccc3)cc2/C=C2\SC(N)=NC2=O)cc1C`, the “activity change, negative = inhibition” value was -18.9% [at 383 µM]. For `CS(=O)(=O)c1ccc2nc(NC(=O)Nc3cccc(Cl)c3)sc2c1`, the Potency was 112 µM (active).
